Assay results from ChEMBL document CHEMBL5308504, “Tm Shift (DSF) assay results for EUbOPEN Chemogenomics Library” (2023).
Several values for one entry are separate records, joined by “and”; a condition that tells them apart may be missing. Equal values may be shown once.

What was measured:
Conditions in all cases: Compound concentration 20.0 uM, Protein concentration 2.0 uM, Result type QC Liability
[1] = target: Tyrosine-protein kinase ABL1 (Homo sapiens) (UniProt P00519)
[2] = target: Cyclin-dependent kinase 2 (Homo sapiens) (UniProt P24941)
[3] = target: Casein kinase I isoform delta (Homo sapiens) (UniProt P48730)
[4] = target: Glycogen synthase kinase-3 beta (Homo sapiens) (UniProt P49841)
[5] = target: Mitogen-activated protein kinase 1 (Homo sapiens) (UniProt P28482)
[6] = target: T1, Aurora kinase A (Homo sapiens) (UniProt O14965)
T1 sequence (whole entry): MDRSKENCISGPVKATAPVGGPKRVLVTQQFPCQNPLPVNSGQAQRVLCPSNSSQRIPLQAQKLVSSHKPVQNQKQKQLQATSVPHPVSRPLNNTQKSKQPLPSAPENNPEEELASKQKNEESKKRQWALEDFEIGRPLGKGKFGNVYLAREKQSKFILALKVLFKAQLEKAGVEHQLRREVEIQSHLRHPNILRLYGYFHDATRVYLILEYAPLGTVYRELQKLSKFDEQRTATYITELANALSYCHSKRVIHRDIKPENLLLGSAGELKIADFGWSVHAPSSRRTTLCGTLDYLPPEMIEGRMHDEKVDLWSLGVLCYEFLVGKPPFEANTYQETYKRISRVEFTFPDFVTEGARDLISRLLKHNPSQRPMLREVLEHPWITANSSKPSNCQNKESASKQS

Sequence of Mitogen-activated protein kinase 1 (Homo sapiens) (P28482 whole entry): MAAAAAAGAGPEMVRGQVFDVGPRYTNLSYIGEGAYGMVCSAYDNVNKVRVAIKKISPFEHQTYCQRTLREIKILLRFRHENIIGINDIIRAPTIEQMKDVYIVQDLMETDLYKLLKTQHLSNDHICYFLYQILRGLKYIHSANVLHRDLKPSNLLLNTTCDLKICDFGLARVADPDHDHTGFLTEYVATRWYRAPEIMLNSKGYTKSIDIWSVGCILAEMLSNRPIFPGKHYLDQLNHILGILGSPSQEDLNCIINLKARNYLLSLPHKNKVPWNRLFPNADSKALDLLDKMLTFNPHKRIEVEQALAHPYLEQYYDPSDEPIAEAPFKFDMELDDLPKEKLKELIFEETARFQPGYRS
Sequence of Glycogen synthase kinase-3 beta (Homo sapiens) (P49841 whole entry, looked up): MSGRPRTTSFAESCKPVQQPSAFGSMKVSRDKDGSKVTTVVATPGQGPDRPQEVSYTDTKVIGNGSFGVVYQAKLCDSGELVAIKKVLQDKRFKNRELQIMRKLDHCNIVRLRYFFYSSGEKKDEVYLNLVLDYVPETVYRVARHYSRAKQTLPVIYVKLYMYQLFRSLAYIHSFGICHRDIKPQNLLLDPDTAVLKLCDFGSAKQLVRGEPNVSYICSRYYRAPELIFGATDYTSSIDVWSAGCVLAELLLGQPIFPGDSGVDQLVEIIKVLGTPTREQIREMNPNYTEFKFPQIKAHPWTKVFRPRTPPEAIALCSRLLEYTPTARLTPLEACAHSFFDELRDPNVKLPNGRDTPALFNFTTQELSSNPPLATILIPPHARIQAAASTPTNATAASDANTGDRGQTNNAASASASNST
Sequence of Tyrosine-protein kinase ABL1 (Homo sapiens) (P00519 whole entry): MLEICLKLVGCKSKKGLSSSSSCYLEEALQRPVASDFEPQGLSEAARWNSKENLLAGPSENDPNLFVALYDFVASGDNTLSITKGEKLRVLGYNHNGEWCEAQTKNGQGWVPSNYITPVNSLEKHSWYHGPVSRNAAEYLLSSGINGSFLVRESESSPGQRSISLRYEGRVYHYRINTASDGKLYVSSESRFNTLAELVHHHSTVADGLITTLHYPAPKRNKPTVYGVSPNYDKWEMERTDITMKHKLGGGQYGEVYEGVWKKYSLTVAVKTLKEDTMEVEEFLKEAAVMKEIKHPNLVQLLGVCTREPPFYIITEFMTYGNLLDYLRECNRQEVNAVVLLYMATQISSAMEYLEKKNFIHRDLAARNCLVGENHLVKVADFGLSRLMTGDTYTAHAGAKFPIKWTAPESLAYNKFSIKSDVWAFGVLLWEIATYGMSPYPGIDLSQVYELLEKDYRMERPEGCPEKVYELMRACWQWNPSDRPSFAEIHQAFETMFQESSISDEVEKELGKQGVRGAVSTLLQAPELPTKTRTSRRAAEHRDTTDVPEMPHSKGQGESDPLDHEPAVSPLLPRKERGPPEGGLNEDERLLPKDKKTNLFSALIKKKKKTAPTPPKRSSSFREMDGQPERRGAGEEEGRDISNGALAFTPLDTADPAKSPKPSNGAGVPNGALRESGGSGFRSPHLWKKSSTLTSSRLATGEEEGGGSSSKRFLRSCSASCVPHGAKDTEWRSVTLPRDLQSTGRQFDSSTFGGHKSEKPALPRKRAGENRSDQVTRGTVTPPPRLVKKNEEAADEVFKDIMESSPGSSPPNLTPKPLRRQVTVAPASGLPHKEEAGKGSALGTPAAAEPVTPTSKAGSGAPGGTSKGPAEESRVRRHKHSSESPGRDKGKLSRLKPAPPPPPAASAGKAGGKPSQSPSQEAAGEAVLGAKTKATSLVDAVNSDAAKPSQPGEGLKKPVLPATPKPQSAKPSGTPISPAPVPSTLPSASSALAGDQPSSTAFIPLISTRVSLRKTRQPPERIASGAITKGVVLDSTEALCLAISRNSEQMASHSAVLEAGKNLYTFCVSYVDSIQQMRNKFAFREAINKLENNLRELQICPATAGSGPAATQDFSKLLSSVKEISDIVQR
Sequence of Casein kinase I isoform delta (Homo sapiens) (P48730 whole entry, looked up, canonical isoform): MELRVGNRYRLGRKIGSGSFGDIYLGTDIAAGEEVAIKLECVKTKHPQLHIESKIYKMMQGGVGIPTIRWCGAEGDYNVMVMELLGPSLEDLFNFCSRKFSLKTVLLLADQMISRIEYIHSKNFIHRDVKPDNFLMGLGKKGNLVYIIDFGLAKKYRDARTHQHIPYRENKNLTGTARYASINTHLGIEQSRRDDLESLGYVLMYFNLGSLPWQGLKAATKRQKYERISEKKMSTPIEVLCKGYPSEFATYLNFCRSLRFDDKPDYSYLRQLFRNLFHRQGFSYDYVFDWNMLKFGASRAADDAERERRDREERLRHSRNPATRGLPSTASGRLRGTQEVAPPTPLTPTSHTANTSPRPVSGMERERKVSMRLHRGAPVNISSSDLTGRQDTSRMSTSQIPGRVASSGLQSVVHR

Row | SMILES | ΔTm [1] | ΔTm [2] | ΔTm [3] | ΔTm [4] | ΔTm [5] | ΔTm [6]
1 | O=C(CCCN1CCC(O)(c2ccc(Cl)cc2)CC1)c1ccc(F)cc1 | 0.25 °C | 0.82 °C | 0.25 °C | -0.66 °C | 0.38 °C | -0.3 °C
2 | CN(C1CCc2c(c3ccccc3n2CC(=O)O)C1)S(=O)(=O)c1ccc(F)cc1 (stereo not given) | 0.59 °C | 0.46 °C | -0.23 °C | 0 °C | -0.11 °C | 0.35 °C
3 | CN1CCN(C(=O)c2ccc3cc2OCCOCCNc2ccn4ncc-3c4n2)CC1 | 1.92 °C | 0.81 °C | 0.3 °C | 0 °C | 0.5 °C | 3.85 °C
4 | CCN1C(=O)/C(=C(\NC2CCN(C)CC2)c2ccc3c(c2)OCO3)c2cc(C(C)=O)ccc21 | 0.4 °C | 0.54 °C | 1.8 °C | 0.62 °C | 0.05 °C | 0.02 °C
5 | CNc1ncc2cc(-c3ccc(-c4cccc(C)n4)cc3Cl)c(=O)n(C[C@H]3OC[C@H](N)CO3)c2n1 | 5.88 °C | 1.85 °C | 1.07 °C | 0.45 °C | -0.4 °C | 8.51 °C
6 | O=C1CCCc2[nH]c(-c3ccnc(NCC4CC4)c3)c(Nc3ccccc3)c21 | -0.41 °C | 0.46 °C | 3.16 °C | 1.37 °C | -0.73 °C | 0.11 °C
7 | CNc1ncc2cc(-c3ccc(-c4ncccc4F)cc3Cl)c(=O)n(C[C@H]3OC[C@H](N)CO3)c2n1 | 4.27 °C | 1.01 °C | 0.79 °C | -0.51 °C | 3.43 °C | 4.87 °C
8 | O=c1[nH]c(CS[C@H]2CC[C@H](O)CC2)nc2cc(OCC3CC3)cc(F)c12 | 0.13 °C | 0.95 °C | 0.35 °C | 0.78 °C | 0.46 °C | -0.03 °C
9 | CCn1ccc(Nc2ncc3c(n2)-c2c(nn(C)c2-c2ccc(-c4cnn(C)c4)cc2Cl)CC3)n1 | 3.73 °C | 5.04 °C | 2.25 °C | 5.78 °C | 0.81 °C | 6.95 °C
10 | Cc1n[nH]c2ncc(C(=O)N3CCC[C@H]3c3ccc(Cl)cc3)cc12 | 0.42 °C | 0.82 °C | 0.12 °C | 7.82 °C | 0.69 °C | 0.03 °C
11 | Cc1[nH]nc(C(F)(F)F)c1Cc1sc2c(c1C(=O)N1C[C@](C)(O)CO1)c(=O)n(C)c(=O)n2C(C)C | 0.24 °C | 0.67 °C | -0.27 °C | 0.32 °C | 0.23 °C | -0.32 °C
12 | CN1CCN(c2ccnc(NCCc3ccccc3)n2)CC1 | 0.08 °C | 0.11 °C | 0.22 °C | -0.49 °C | 0.69 °C | -0.92 °C
13 | COCCOCn1c(S(C)(=O)=O)nc2c1c(=O)n(C)c(=O)n2C | 0.21 °C | 0.39 °C | -0.13 °C | -0.24 °C | -0.83 °C | 0.11 °C
14 | CNC(=O)c1cc(C(=O)N[C@H]2[C@@H]3COC[C@@H]32)cc2c1O[C@@H](CF)[C@@H]2c1ccccc1 | -0.03 °C | 0.5 °C | 0.22 °C | -0.96 °C | 0.58 °C | -0.12 °C
15 | C=C1/C(=C\C=C2/CCC[C@]3(C)[C@@H]([C@H](C)CCCC(C)(C)O)CC[C@@H]23)C[C@@H](O)C[C@@H]1O | -0.27 °C | -4.7 °C | 0 °C | -6.39 °C | -0.74 °C | -10 °C
16 | CN(C)C(=O)Cn1cc(-c2ccc(-c3cncc4ccccc34)cc2)cn1 | 3.4 °C | 0.46 °C | 1.89 °C | 0.72 °C | -0.64 °C | 2.96 °C
17 | Fc1ccc(-c2c3cccc(C(F)(F)F)c3nn2Cc2ccc(F)cc2Cl)cc1 | 0.02 °C | 0.18 °C | 0.79 °C | -1.83 °C | 0.06 °C | -1.66 °C
18 | CCOC(=O)c1cc2cc(-c3cc(C(=O)NCc4ccc(C(=O)O)cc4)nn3C)ccc2[nH]1 | 0.13 °C | -0.6 °C | 0.53 °C | 0.78 °C | -0.1 °C | 1.73 °C
19 | Cc1cc(=O)n(C)c2cc(N3C(=O)CC[C@H](NS(=O)(=O)CC(C)C)[C@H]3c3ccc(Cl)cc3)ccc12 | 0.08 °C | 0.6 °C | -0.11 °C | -0.55 °C | 0.38 °C | 0.15 °C

Row | SMILES | ΔTm [1] | ΔTm [2] | ΔTm [3] | ΔTm [4] | ΔTm [5] | ΔTm [6]
20 | COC1(C#Cc2ccc(Cl)c(-c3ncc4c(n3)-c3sc(NC(C)=O)nc3CC4)c2)CCN(C)CC1 | 0.87 °C | -0.1 °C | 1.14 °C | -0.95 °C | 0.03 °C | 0 °C
21 | CCCc1c(OCCCOc2ccc(OCC(=O)O)cc2)ccc(C(C)=O)c1O | 0.08 °C | -0.16 °C | 1.18 °C | -0.07 °C | -0.16 °C | -1.56 °C
22 | Cc1cc(OC2CCS(=O)(=O)CC2)cc(C)c1-c1cccc(COc2ccc(C(=O)O)c(F)c2)c1 | 0.14 °C | -1.08 °C | 0.23 °C | -0.54 °C | 0.7 °C | -1.19 °C
23 | Nc1ncc2c(n1)-c1c([nH]c3ccc(C4=CCOCC4)cc13)CCC2 | 0.44 °C | 1.02 °C | 2.29 °C | 0.71 °C | -0.03 °C | 1.93 °C
24 | C=CC(=O)Nc1cccc(C)c1Nc1ncc2cc(-c3c(Cl)c(OC)cc(OC)c3Cl)ccc2n1 | 0.49 °C | 0.87 °C | 0.34 °C | -1.24 °C | -3.69 °C | -2.08 °C
25 | CCCNc1ccc2ncc(-c3ccncc3)n2n1 | 5.22 °C | 4.76 °C | 5.6 °C | 4.07 °C | 1.16 °C | 6.52 °C
26 | CNC(=O)c1cccc(-c2ccc3c(N4CCOC[C@@H]4C)nc(N4CCOC[C@@H]4C)nc3n2)c1 | 0.83 °C | 0.33 °C | 0.36 °C | 0.51 °C | 0 °C | 0.91 °C
27 | Nc1nccc(-c2c(-c3ccc(F)cc3)ncn2C2CCCCC2)n1 | 2.76 °C | -0.08 °C | 8.08 °C | 2.6 °C | 0.33 °C | -0.66 °C
28 | CC/C(=C(\c1ccccc1)c1ccc(OCCN(C)C)cc1)c1ccccc1 | -1.51 °C | -1.86 °C | 0.3 °C | -1.42 °C | -0.3 °C | -2.91 °C
29 | NS(=O)(=O)c1ccc(Nc2nc(OCC3CCCCC3)c3nc[nH]c3n2)cc1 | 5.71 °C |  | 0.51 °C | 5.83 °C | 2.65 °C | 7.68 °C
30 | COc1cnccc1Nc1nc(-c2nn(Cc3c(F)cc(OCCO)cc3F)c3ccccc23)ncc1OC | -0.43 °C | -0.62 °C | -2.9 °C | -5.93 °C | -0.07 °C | -1.95 °C
31 | CN[C@@H](C)C(=O)N[C@H](C(=O)N1CCC[C@H]1C(=O)N[C@@H]1CCCc2ccccc21)C1CCCCC1 | 0.2 °C | 0.07 °C | 1.13 °C | -0.99 °C | 0.48 °C | -0.97 °C
32 | CN(C(=O)c1ccccc1)c1ccc2c(c1)[nH]/c(=N\C(=O)c1ccc(Br)s1)n2CCC(N)=O | 3.94 °C | 0.69 °C | 6.56 °C | 0.89 °C | 0.41 °C | 3.75 °C
33 | C[S+](C)[O-] | 0 °C (2×) and 0.21 °C | 0 °C (2×) and 0.78 °C | 0 °C (2×) and 0.01 °C | 0 °C (2×) and -0.51 °C | 0 °C (2×) and 0.53 °C | 0 °C (2×) and 0.05 °C
34 | O=C1NC(=NCc2cccs2)SC1=Cc1ccc2ncccc2c1 | 2.9 °C |  | 0.75 °C | 3.78 °C | 0.66 °C | -0.94 °C
35 | COc1cc(C(=O)NCCOCCOCCOCC(=O)N[C@H](C(=O)N2C[C@@H](O)C[C@H]2C(=O)NCc2ccc(-c3scnc3C)cc2)C(C)(C)C)ccc1Nc1ncc(C(F)(F)F)c(Oc2cccc3c2C(=O)CC3)n1 | -2.56 °C | -4.04 °C | 0.94 °C | 0 °C | 0.73 °C | 0.94 °C
36 | O=c1cc(C2CCNCC2)n2nc3cccc(Cl)c3c2[nH]1 | 0.46 °C | -0.11 °C | 0.7 °C | 0.46 °C | 0 °C | -0.12 °C
37 | Cc1nccn1-c1ccc(Sc2cccc(C3(C(N)=O)CCOCC3)c2)cc1 | -0.23 °C | 0.53 °C | -0.21 °C | 0.36 °C | 0.38 °C | -0.31 °C
